TRPM1 prom inh: MITF TRPM1 promoter inhibition in SK-MEL-5 cells | SK-MEL-5 TRPM1 promoter luciferase, 24 h | inhibition, % at 12.5 µM | 330,000 tested, 0.83% active;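 active = mean inhibition across replicates of 60% or more, whatever share of single replicates reaches that level; inconclusive = some that reach 60%, reason not given; inactive = mean inhibition across replicates below 60%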
CF NFkB inh: cystic fibrosis NF-kB activation inhibition; KKLEB NF-kB-GFP reporter, PAF-induced, GFP fluorescence overnight; inhibition, % at 5 µM; 360,000 tested, 0.86% active; AID 588850;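 active = at least 50% inhibition at 5 µM, scaled per plate between neutral and stimulator controls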;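 also: PAF is a Pseudomonas aeruginosa culture filtrate used as stimulus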
LMP1 NFkB inh: Epstein-Barr LMP1 NF-kappaB reporter inhibition. LMP1-induced NF-kappaB luciferase reporter cells, luminescence. 350,000 tested, 0.69% active. inhibition, % at 12.5 µM; in the data active = inhibition above about 41%; inconclusive = no clear call, values can overlap the other calls
KKLEB tox: reduces viability of KKLEB cystic fibrosis airway cells | KKLEB CF airway cells viability, ATPlite luminescence, overnight; active compounds read low; cells stimulated with P. aeruginosa culture filtrate | activity change (cytotoxicity), % at 5 µM | 360,000 tested, 0.36% active;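 active = corrected activity change at or below -50% at 5 µM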
Peg3 prom inh-1: reduces Peg3 promoter-driven luciferase expression in HeLa | 360,000 tested, 1.7% active | inhibition, % at 20 µM | AID 588405 | HeLa PEG-Prom luciferase reporter, luminescence, overnight;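 active = inhibition of at least 50% at 20 µM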
HIF-2a inh: inhibitors of HIF-2a | 786-0 RCC cells HIF-2a reporter, luciferase luminescence, overnight | 360,000 tested, 0.72% active | AID 624352 | inhibition, % at 18.8 µM;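 active = inhibition of the luminescence signal of 40% or more relative to plate controls, in a single-dose primary screen at 18.75 µM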
Peg3 prom inh-2: Peg3 promoter inhibition confirmation; shares compounds with Peg3 prom inh-1; inhibition, % at 20 µM; 1,300 tested, 84% active; HeLa PEG-Prom luciferase reporter, luminescence, overnight;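 active = at 20 µM dose, 40% or more inhibition averaged across four replicates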
CF NFkB conf: confirmation of cystic fibrosis induced NF-kB inhibitors. shares compounds with CF NFkB inh. KKLEB CF airway cells, PAF-induced NF-kB-GFP fluorescence, overnight. inhibition, % at 5 µM. 1,300 tested, 64% active. AID 602472; in the data active = inhibition above about 40%;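 also: stimulus PAF is a Pseudomonas aeruginosa filtrate and not platelet activating factor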
Mdm2-MdmX confirm: Mdm2/MdmX (human) interaction inhibition, confirmed; shares compounds with HIF-2a inh; SaOS-2 split-luciferase Mdm2/MdmX complementation, luminescence; inhibition, % at 8 µM; 740 tested, 99% active; AID 504601;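 active = mean inhibition of the luminescence signal across two replicates at or above 26 percent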
Target sequence (O15151 whole entry, looked up): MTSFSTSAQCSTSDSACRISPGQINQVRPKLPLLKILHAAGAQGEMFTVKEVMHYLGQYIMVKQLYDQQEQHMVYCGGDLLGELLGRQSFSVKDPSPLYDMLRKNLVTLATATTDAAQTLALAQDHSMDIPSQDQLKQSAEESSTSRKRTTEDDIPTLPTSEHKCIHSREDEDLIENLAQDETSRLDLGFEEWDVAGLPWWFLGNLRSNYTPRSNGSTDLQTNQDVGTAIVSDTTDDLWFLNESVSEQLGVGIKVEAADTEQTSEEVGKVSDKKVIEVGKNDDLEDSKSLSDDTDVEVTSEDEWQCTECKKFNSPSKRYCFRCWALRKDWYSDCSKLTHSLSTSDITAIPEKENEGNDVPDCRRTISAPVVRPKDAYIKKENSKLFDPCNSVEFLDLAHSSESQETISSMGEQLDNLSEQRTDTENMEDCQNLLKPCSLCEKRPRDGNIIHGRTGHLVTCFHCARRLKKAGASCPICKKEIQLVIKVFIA
Target sequence (Q00987 whole entry, looked up): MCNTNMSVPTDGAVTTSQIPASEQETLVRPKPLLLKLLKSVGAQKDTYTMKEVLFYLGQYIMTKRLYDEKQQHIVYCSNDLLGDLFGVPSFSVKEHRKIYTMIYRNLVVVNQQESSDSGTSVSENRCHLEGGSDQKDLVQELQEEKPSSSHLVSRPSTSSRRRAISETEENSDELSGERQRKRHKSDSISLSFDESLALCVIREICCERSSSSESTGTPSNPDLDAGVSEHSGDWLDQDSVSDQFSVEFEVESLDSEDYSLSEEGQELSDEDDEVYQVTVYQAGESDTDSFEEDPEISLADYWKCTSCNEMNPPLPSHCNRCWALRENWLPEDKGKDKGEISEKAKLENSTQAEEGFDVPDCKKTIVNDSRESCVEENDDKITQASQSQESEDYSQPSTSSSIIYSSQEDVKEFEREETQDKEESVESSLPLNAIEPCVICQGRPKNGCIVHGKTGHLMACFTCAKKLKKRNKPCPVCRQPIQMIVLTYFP
HIF-2a conf: HIF-2a inhibition, single concentration confirmation | shares compounds with HIF-2a inh | 786-0 RCC cells, HIF-2a luciferase reporter luminescence, overnight | inhibition, % at 18.8 µM | 1,800 tested, 56% active | AID 651580;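 active = mean inhibition across four replicates of at least 40 percent at the single tested concentration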
HIF-1a counter: HIF-1a inhibition counter-screen for HIF-2a hits | shares compounds with HIF-2a inh | MiaPaCa-2 HIF-1a luciferase reporter, desferoxamine, overnight | inhibition, % at 18.8 µM | 1,800 tested, 72% active;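 active = mean inhibition of the reporter signal across four replicates at the single tested dose of 50% or more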
Large screens that a line does not name were inactive (follow-up assays come after a bar, where shown). Hits are enriched below; roughly 3% of the tested compounds scored in any of these assays.

CS(=O)(=O)c1ccc(-c2cn3cc(C(=O)O)ccc3n2)cc1	Peg3 prom inh-1 65.2, HIF-2a inh 47.7 | Peg3 prom inh-2 44.3 | HIF-2a conf 45.8 | HIF-1a counter inactive
O=C(Nc1ccc2c(c1)[C@@H]1C[C@@H](CC(=O)N3CCOCC3)O[C@@H](CO)[C@@H]1O2)NC1CCCC1	none (no result: TRPM1 prom inh)
C/C(=N/NC(=O)c1cc(C2CC2)[nH]n1)c1cccs1	LMP1 NFkB inh 60, Peg3 prom inh-1 63, HIF-2a inh 49 | Peg3 prom inh-2 47 | HIF-2a conf 67 | HIF-1a counter inactive
CCCC(=O)NC(c1ccc(Cl)cc1)c1ccc2cccnc2c1O (configuration not stated)	TRPM1 prom inh 74.7, LMP1 NFkB inh inconclusive, Peg3 prom inh-1 57.4 | Peg3 prom inh-2 64.7 | Mdm2-MdmX confirm 92.2
CCN1C(=O)[C@H]2[C@@H](c3ccc(C(F)(F)F)cc3)N[C@]3(CCCN(Cc4ccc(C)cc4)C3=O)[C@H]2C1=O	none (no result: TRPM1 prom inh)
CCN(CC)CC(=O)Nc1cccc2c1C(=O)c1ccccc1C2=O	none
CCCNC(=O)C1(C)CCCN(Cc2ccc(C)cc2)C1 (configuration not stated)	none (no result: TRPM1 prom inh, LMP1 NFkB inh)
CN(C)CCNc1ncnc2c1sc1nc(N3CCOCC3)c3c(c12)CC(C)(C)SC3	TRPM1 prom inh 77, Peg3 prom inh-1 81, HIF-2a inh 54 | Peg3 prom inh-2 94 | HIF-2a conf inactive | HIF-1a counter 80
COc1ccc(-c2n[nH]nc2C2=CC(=O)CC(C)(C)C2)cc1	none (no result: TRPM1 prom inh)
C[C@@H]1CN([C@H](C)CO)S(=O)(=O)c2ccc(-c3ccc(C#N)cc3)cc2O[C@H]1CN(C)C(=O)Nc1cc(F)ccc1F	none (no result: TRPM1 prom inh)
Cc1ccc2nc(-c3ccc4c(c3)OCCO4)cn2c1	TRPM1 prom inh 84, LMP1 NFkB inh 85, KKLEB tox -85, Peg3 prom inh-1 91, HIF-2a inh 80 | Peg3 prom inh-2 93 | Mdm2-MdmX confirm 94
CCN(CC)c1ccc(C=Nc2cccc(S(=O)(=O)N3CCOCC3)c2)c(O)c1	none
C=C1CC2(OC1=O)c1ccccc1CCc1ccccc12	TRPM1 prom inh 108, CF NFkB inh 89, KKLEB tox -85, Peg3 prom inh-1 97, HIF-2a inh 90 | Peg3 prom inh-2 97 | HIF-2a conf 98 | HIF-1a counter 107
O=S(=O)(Nc1nc(CN2CCOCC2)nc2sc3c(c12)CCCC3)c1cc(F)ccc1F	none
O=C(/C=C/c1cc(Br)ccc1O)c1ccco1	CF NFkB inh 93.8, Peg3 prom inh-1 106.6, HIF-2a inh 93.7 | Peg3 prom inh-2 99.2 | HIF-2a conf 46.3 | HIF-1a counter 102.3
COc1cc(C(=O)/C=C/c2cccnc2)c([N+](=O)[O-])cc1OC	Peg3 prom inh-1 69.0, HIF-2a inh 89.5 | Peg3 prom inh-2 96.0 | HIF-2a conf 73.3 | HIF-1a counter 96.3
O=S(=O)(Nc1cccc2cccnc12)c1ccccc1	TRPM1 prom inh 90, CF NFkB inh 78, Peg3 prom inh-1 103, HIF-2a inh 58 | Peg3 prom inh-2 99 | CF NFkB conf 109 | Mdm2-MdmX confirm 102 | HIF-2a conf 62 | HIF-1a counter inactive
CCCCC(=O)N(C)c1c(CC)nc2c(OCC=C(C)C)cccn12	none (no result: TRPM1 prom inh, LMP1 NFkB inh)
CCCCCc1ccc(OCCCC[n+]2cccc(C)c2)c(CCCCC)c1	TRPM1 prom inh 78.9, CF NFkB inh 57.7, Peg3 prom inh-1 97.5, HIF-2a inh 95.5 | Peg3 prom inh-2 96.6 | Mdm2-MdmX confirm 102.2 | HIF-2a conf inactive | HIF-1a counter 105.8
CCCCC(=O)NC(c1ccccc1OC)c1ccc2cccnc2c1O (configuration not stated)	TRPM1 prom inh 78.1, LMP1 NFkB inh 66.4, Peg3 prom inh-1 62.5 | Peg3 prom inh-2 68.6 | Mdm2-MdmX confirm 87.0
CN1CCN(C(=O)C[C@@H]2CC[C@@H]3[C@H](COC[C@@H](O)CN3Cc3cccc(Cl)c3)O2)CC1	none (no result: TRPM1 prom inh, CF NFkB inh, LMP1 NFkB inh, KKLEB tox, Peg3 prom inh-1)
Cc1cccc(C)c1NC(=O)c1nc(S(=O)(=O)Cc2ccccc2)ncc1Cl	TRPM1 prom inh 91, CF NFkB inh 95, LMP1 NFkB inh 44, KKLEB tox -88, Peg3 prom inh-1 100, HIF-2a inh 77 | Peg3 prom inh-2 97 | HIF-2a conf 69 | HIF-1a counter 91
CN1CCN(C(=O)C[C@H]2C[C@H]3c4cc(NC(=O)NC5CCCCC5)ccc4O[C@H]3[C@@H](CO)O2)CC1	none (no result: TRPM1 prom inh)
O=C(c1ccccn1)N(Cc1ccco1)C1(C(=O)Nc2ccc(Br)cc2)CCCCC1	none (no result: TRPM1 prom inh, LMP1 NFkB inh)
Cc1ccc(NC(=O)c2cc(-c3cc(Cl)ccc3C)n[nH]2)cc1NS(C)(=O)=O	none (no result: TRPM1 prom inh, LMP1 NFkB inh)
CC(=O)Nc1cc(-c2ccncc2)cn2c(-c3ccccc3)cnc12	none (no result: TRPM1 prom inh, LMP1 NFkB inh)
O=S(=O)(Nc1cccc2ncccc12)c1cccs1	TRPM1 prom inh 84, Peg3 prom inh-1 103, HIF-2a inh 65 | Peg3 prom inh-2 97 | Mdm2-MdmX confirm 103
CN(CCC#N)C(=O)COC(=O)c1ccccc1C(=O)c1ccc(Cl)c([N+](=O)[O-])c1	TRPM1 prom inh 66, CF NFkB inh 76, Peg3 prom inh-1 95, HIF-2a inh 43 | Peg3 prom inh-2 inactive | CF NFkB conf 97 | HIF-2a conf inactive | HIF-1a counter 68
COc1ccc(CN2CCCC(N3CCN(c4cccc(Cl)c4)CC3)C2)cc1OC (configuration not stated)	none
O=[N+]([O-])c1ccc(S(=O)(=O)c2ccccc2)nc1	TRPM1 prom inh 94.1, CF NFkB inh 108.2, LMP1 NFkB inh 52.6, KKLEB tox -88.1, Peg3 prom inh-1 96.7, HIF-2a inh 75.4 | Peg3 prom inh-2 96.6 | Mdm2-MdmX confirm 102.7 | HIF-2a conf 65.4 | HIF-1a counter 79.2
Cc1ccc(C(=O)NCCc2cccs2)cc1	LMP1 NFkB inh 64, Peg3 prom inh-1 62, HIF-2a inh 44 | Peg3 prom inh-2 44 | HIF-2a conf 62 | HIF-1a counter 57
COC(=O)C1=C(C)Nc2c(c(=O)n(C)c(=O)n2C)C1c1cccc(O)c1 (configuration not stated)	none

From PubChem BioAssay
